The values that follow come from PubChem BioAssay AID720709 (National Center for Advancing Translational Sciences (NCATS), 2013).

Hit rate of the full screen: of about 360,000 compounds, about 520 (0.14%) were called active. Another 3% or so got no clear call; they are omitted. The entries come from a sample that favours actives as a whole. Unmarked numbers belong to inactive results. Calls follow the shape of the dose curve; as a rule, active = well fitted inhibition curve with a large enough effect; inconclusive = small, poorly fitted or top-dose-only effect; inactive = no such curve, though single readings can be large or run the other way.
Potency is read from the fitted curve at half-maximal effect.

This assay deals with Rap guanine nucleotide exchange factor 3 (Homo sapiens) (UniProt O95398). In words: qHTS for Antagonist of cAMP-regulated guanine nucleotide exchange factor 3 (EPAC1): primary screen. Also: nearly all actives have a fitted effect of over 50% in size. The settings on record: EPAC1 GEF assay, Rap1b-BODIPY-GDP exchange fluorescence; series mostly up to 115 µM; activity change, negative = inhibition: at the top concentration. The source says: In multi-cellular eukaryotic organisms, the effects of cAMP are transduced by two ubiquitously-expressed intracellular cAMP receptors, the classic protein kinase A/cAMP-dependent protein kinase (PKA/cAPK) and the more recently discovered exchange protein directly activated by cAMP/cAMP-regulated guanine nucleotide exchange factor (EPAC/cAMP-GEF). Both PKA and EPAC are ubiquitously expressed in all tissues, and an increase in intracellular cAMP levels will lead to the activation of both PKA and EPAC. Therefore, careful dissections of the individual role and relative contribution of EPAC and PKA within the overall cAMP signaling in various model systems are critical for further elucidating the mechanism of cAMP signaling. To date no EPAC-specific antagonists and agonist, as well as isoform-specific agonists have been reported, and developing EPAC-specific pharmacological probes to determine the physiological functions that EPAC play in the overall cAMP-mediated signaling remains a major challenge within the research field. Furthermore, identified regulators of EPAC may lead to new mechanism-based therapeutic strategies specifically targeting the EPAC / cAMP-signaling components as EPAC has been implicated to play important roles in major human pathological conditions such as diabetes, heart disease, and cancer. This qHTS will be used to screen the Molecular Libraries Small Molecule Repository (MLSMR) as a concentration-titration series using the NCGC unique quantitative screening (qHTS) platform to find inhibitors for EPAC1. In addition, this assay will also be used as a counterscreen for the EPAC2 qHTS. This fluorescent based assay is developed and validated for EPAC1 that measures exchange using EPAC effector Rap1 complex with BODIPY-GDP, a GDP analog with a tethered fluorophores. Inhibitors are identified by monitoring the change in fluorescence signal as the exchanged free BODIPY-GDP has a reduced fluorescence compared to Rap1-bound BODIPY-GDP. Decrease in signal (inhibition) is the desired outcome for the EPAC1 antagonist while no activity in this assay is desired for the EPAC2 antagonist counterscreen. de Rooij, J., Zwartkruis, F. J., Verheijen, M. H., Cool, R. H., Nijman, S. M., Wittinghofer, A., and Bos, J.L. (1998) Nature 396, 474-477 [2] Kawasaki, H., Springett, G. M., Mochizuki, N., Toki, S., Nakaya, M., Matsuda, M., Housman, D. E., and Graybiel, A. M. (1998) Science 282, 2275-2279 NIH Chemical Genomics Center [NCGC] NIH Molecular Libraries Probe Centers Network [MLPCN] MLPCN Grant: NS066510 Assay Submitter (PI): Xiaodong Cheng, The University of Texas, Medical Branch
Sequence of Rap guanine nucleotide exchange factor 3 (Homo sapiens) (O95398 whole entry, looked up): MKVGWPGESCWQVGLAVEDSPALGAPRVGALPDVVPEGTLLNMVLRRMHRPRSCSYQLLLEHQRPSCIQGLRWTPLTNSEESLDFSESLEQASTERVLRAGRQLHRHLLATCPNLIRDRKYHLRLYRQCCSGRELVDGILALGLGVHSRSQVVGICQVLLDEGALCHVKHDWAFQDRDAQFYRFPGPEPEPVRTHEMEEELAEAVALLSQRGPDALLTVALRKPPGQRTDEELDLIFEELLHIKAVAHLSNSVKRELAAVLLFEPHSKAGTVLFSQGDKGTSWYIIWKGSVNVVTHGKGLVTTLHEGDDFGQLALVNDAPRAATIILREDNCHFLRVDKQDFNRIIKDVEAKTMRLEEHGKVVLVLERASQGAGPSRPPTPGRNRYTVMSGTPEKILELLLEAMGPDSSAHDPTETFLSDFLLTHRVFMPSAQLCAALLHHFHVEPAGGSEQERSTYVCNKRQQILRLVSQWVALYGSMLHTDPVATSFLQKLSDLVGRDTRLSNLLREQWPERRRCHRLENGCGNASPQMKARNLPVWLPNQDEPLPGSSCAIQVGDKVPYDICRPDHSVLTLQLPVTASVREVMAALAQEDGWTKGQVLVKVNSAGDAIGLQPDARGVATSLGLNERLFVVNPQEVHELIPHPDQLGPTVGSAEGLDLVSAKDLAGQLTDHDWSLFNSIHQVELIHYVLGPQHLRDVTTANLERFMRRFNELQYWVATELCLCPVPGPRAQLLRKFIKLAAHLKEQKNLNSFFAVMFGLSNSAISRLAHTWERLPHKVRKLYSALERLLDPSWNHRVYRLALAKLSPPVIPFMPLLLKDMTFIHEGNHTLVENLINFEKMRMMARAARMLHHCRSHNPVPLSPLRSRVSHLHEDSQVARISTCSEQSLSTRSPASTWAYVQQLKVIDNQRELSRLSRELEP
Briefly, three uL of reagents (100 nM EPAC1, 250 nM RAP1B-BODIPY-GDP, 50 uM GDP) were dispensed into a 1536-well Greiner black solid-bottom medium binding assay plate. Controls and test compounds (23 nL) were transferred to the plate via a Kalypsys pin tool equipped with a 1536-pin array. The plates were centrifuged at 1,000 rpm for 15 seconds followed by 5 minute incubation at room temperature. The assay plates were read at 5 minute intervals for 30 minutes in the ViewLux plate reader using 480nm excitation and 540nm emission filters. The results were normalized to the […] positive control ATA and DMSO.
On to `COC(=O)C[C@H]1C=C[C@H](NC(=O)c2ccc(F)cc2)[C@@H](CO)O1`, for which the “activity change, negative = inhibition” value is -26.1%.
Take `C#CCOCCOCCOCCNc1nc(N2CCN(C(=O)CCCCCCCCCCNC(=O)[C@H]([C@@H](C)CC)n3cc(CCCCN=C(N)N)nn3)CC2)nc(N2CCN(C(=O)CCCCCCCCCCNC(=O)[C@H](CO)n3cc(CCCSC)nn3)CC2)n1`: the Potency was 44.7 µM (active).
On to `Nc1[nH]c(C(=O)c2ccccc2)c(-c2ccncc2)c1C(=O)NCc1cccc2ccccc12`, for which the “activity change, negative = inhibition” value was 7.33%.
The same measure, in the same setting: under `COc1ccc([C@H]2CC(=O)C[C@@H](CCn3cc(CC4CCCC4)nn3)O2)cc1` stands 4.12%; under `COC(=O)c1ccc2nc(-c3ccc(F)cc3)c(Cc3ccc(C)cc3)n2c1`, 4.03%.
As for `Cc1[nH]c2ccccc2c1C(=O)c1cc([C@H](NC(=O)OC(C)(C)C)C(C)C)sc1N`, the “activity change, negative = inhibition” value was -13.3%.
On the same count and under the same terms, under `FC(F)(F)c1cccc(-c2nc3ccccc3n2C(c2ccccc2)c2nc3ccccc3[nH]2)c1` (centres undefined) stands -10.9%; under `O=C1C(Sc2cccc(F)c2)=C[C@@]2(O)CC[C@@H](O)[C@]1(Sc1cccc(F)c1)[C@H]2O`, -1.01%; under `CC(C)C[C@H]1CNC(=O)C(=O)N1C[C@@H]1CCCN1C[C@H](Cc1ccccc1)N1C[C@H](CC(C)C)N(CC2CCCCCC2)C(=O)C1=O`, 18.3%.
The same measure, in the same setting: under `O=C(NCc1ccccc1)C1c2ccccc2OCC(=O)N1C1CC1` (centres undefined) stands -2.01%; under `Cc1ccc(-c2c(N)nc3ncccn23)cc1`, -8.75%.
Still for that read-out and setting: under `C[C@@H]1CC2=C(C(=O)OC(C)(C)O2)[C@@H](C2CC2)O1` stands 3.98%; under `CCOC(=O)[C@]12CCCC=C1N(CCC1=CCCCC1)C(=O)[C@H](CC(=O)N1CCN(C(=O)c3ccco3)CC1)C2`, 1.32%; under `O=C(Nc1ccc(F)cc1)C(CCc1ccccc1)N1CCN(CC(=O)N2CCCC2)CC1` (centres undefined), 1.09%.
In the case of `Cc1cc(Br)cn2c(Cc3ccccc3C(F)(F)F)c(-c3ccc(Cl)cc3)nc12`, the “activity change, negative = inhibition” value was -8.75%.
Still for that read-out and setting: under `CC1(C)OC(=O)C2=C(C[C@@H](C3CC3)O[C@H]2c2ccc(Cl)cc2)O1` stands -6.86%.
Still for that read-out and setting: for `CO[C@@H]1CN(C)C(=O)c2cc(NC(=O)Nc3cc(F)ccc3F)ccc2OC[C@H](C)N(C(=O)c2ccccn2)C[C@@H]1C` the value was -5.4%.
For the molecule `Oc1c(Cl)cc(Cl)c(Cl)c1Cc1c(O)c(Cl)cc(Cl)c1Cl`, the Potency was 70.8 µM (active).
For the molecule `CCOC(=O)c1cc2cc(OC)ccc2n1C1CCN(C)CC1`, the “activity change, negative = inhibition” value is -3.06%.
The same measure, in the same setting: for `O=C(C[C@H]1CC[C@H]2[C@@H](COC[C@H](O)CN2C(=O)c2ccccn2)O1)N1CCN(c2ccccc2)CC1` the value was 10.9%.
Same read-out and setting: under `COc1ccc(C2=NN(C(=O)c3ccccc3C(=O)O)C(c3ccccc3O)C2)cc1` (centres undefined) stands 1.95%.
Same read-out and setting: under `CO[C@@H]1CN(C)C(=O)c2cc(NC(=O)C3CC3)ccc2OC[C@H](C)N(C(=O)CN2CCOCC2)C[C@@H]1C` stands -0.664%; under `CC1(C(=O)NCc2ccccc2)CSCC(=O)N1CCCn1ccnc1` (centres undefined), 0.234%.
In the case of `Cc1ccc(C(=O)Nc2c(-c3ccccc3)[nH][nH]c2=O)cc1`, the “activity change, negative = inhibition” value is -14.8%.
Still for that read-out and setting: under `CCC(CC)C(C(=O)NC1CCCC1)N1CCN(c2cc(C)nc3ccccc23)CC1` (centres undefined) stands 1.74%; under `CCOC(=O)N1CCN(C(=O)C[C@@H]2C[C@@]3(C(=O)OC)CCCCC=C3N(CCC3=CCCCC3)C2=O)CC1`, -16.7%.
Same read-out and setting: under `CC1CN(C(=O)c2ccccc2NS(=O)(=O)c2cccc([N+](=O)[O-])c2)CC(C)O1` (centres undefined) stands -6.5%; under `Cn1cnc(S(=O)(=O)N2C[C@@H](O)COC[C@@H]3O[C@H](CC(=O)NC4CCC4)CC[C@H]32)c1`, -13.4%.
The same measure, in the same setting: for `CC1(C(=O)Nc2ccc3c(c2)OCCO3)CSCC(=O)N1CCOc1ccccc1` (centres undefined) the value was 9.55%; for `COC(=O)[C@@]12C[C@@H](CC(=O)NCCCCc3ccccc3)C(=O)N(Cc3ccccc3)C1=CCC(C)(C)C2`, 0.731%; for `CC1(C(=O)NCc2ccccc2)CSCC(=O)N1CCCN1CCOCC1` (centres undefined), -14.7%.
For the molecule `O=c1ccc2c(-c3ccccc3S(=O)(=O)O)c3ccc(O)c(O)c3oc-2c1O`, the Potency was 56.2 µM (active).
With `NC1=CC(=O)C(=O)c2cccnc21`, the Potency is 56.2 µM (active).
For `O=c1[nH]c(SCc2cccc(F)c2)nc2ccccc12`, the “activity change, negative = inhibition” value is -4.22%.
Still for that read-out and setting: for `Cc1cc2nc(-c3ccc(F)cc3)c(Cc3ccsc3)n2c(C)c1Br` the value was 7.15%.
Same read-out and setting: for `CCCCNC(=O)OC1CC2CC1[C@H]1CCCCN1C2=O` (some centres undefined) the value was -17.4%; for `COc1ccc(C2OC(CCc3ccccc3)Cc3[nH]c(=S)[nH]c(=O)c32)cc1` (centres undefined), -21.1%; for `CCCNC(=O)c1cc2c(c(-c3cccc(-c4ccc(C#N)cc4)c3)n1)[C@@H](CCO)N(C(=O)CC)C2`, -12.9%.
The same measure, in the same setting: under `CCOC(=O)[C@]12CCCC=C1N(Cc1ccc(Cl)cc1Cl)C(=O)[C@H](CC(=O)N1CCCCC1)C2` stands 24.7%.
For `CCOC(=O)[C@]12CCCC=C1N(CCC1=CCCCC1)C(=O)[C@H](CC(=O)NCCCCc1ccccc1)C2`, the “activity change, negative = inhibition” value is -11.2%.
Consider `CCCNC(=O)C[C@@H]1CC[C@@H]2[C@H](COC[C@H](O)CN2C(=O)c2cc(Cl)cc(Cl)c2)O1`, for which the “activity change, negative = inhibition” value was -0.835%.
The same measure, in the same setting: under `Cc1ccc(-c2nc3c(C)cc(Br)cn3c2Cc2ccccc2)cc1` stands -12.7%.
The same measure, in the same setting: for `CCCc1nc2ccccc2n1C(C)C(=O)NC(C)(C)C` (centres undefined) the value was 1.55%; for `CN(C)S(=O)(=O)c1cccc(C(=O)OCC(=O)N2CCCC2=O)c1`, -1.48%.
